The structures appear in SMILES notation.

For assay [1], the system named is Human papillomavirus type 1a protein E7 (residues 44-93). As to the kind of experiment: HPV1a E7 fragment binders on microarrays, primary screen, biochemical, small-molecule microarray, residues 44-93, 635 nm fluorescence (AID 1108).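 Note: E7 fragment applied at 1 µg/mL in TBST for 1 h at 4 C; score combines spot fluorescence with its signal to noise ratio.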 The note with it: small-molecule microarray binding, fluorescence 635 nm; higher = more signal.
A short description of assay [2]: modulators of HCV replicon luciferase signal, primary screen, HCV replication inhibitor project, Huh7 cells, luciferase reporter (AID 1109).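 Note: huh7 hepatoma cells harbouring a luciferase neomycin HCV replicon reporter; luciferase luminescence as measure of HCV replicon replication; test concentration not given here.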 Conditions: 48 h, higher = more signal. On the technique in general: In antiviral work, replicon cells carry a viral genome segment that copies itself.
Assay [3] concerns the target Left-right determination factor 2 (Homo sapiens) (UniProt O00292). As to the kind of experiment: LEFTY2 binders on small-molecule microarrays, primary screen, biochemical, small-molecule microarray, 635 nm fluorescence scan (AID 1110). Conditions: LEFTY2 binding, higher = more signal.
Assay [4] has as its target Calmodulin-1 (Homo sapiens) (UniProt P0DP23). As to the kind of experiment: CALM1 binders on microarrays, EGTA buffer, profiling panel, biochemical, small-molecule microarray, Cy5-labelled CALM1 (AID 1111).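 Note: labelled calmodulin applied in Tris saline Tween buffer holding calcium plus EGTA and DTT.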 Conditions: Cy5-CALM1 binding fluorescence, higher = more signal.
Assay [5] has the same target. As to the kind of experiment: calcium-bound CALM1 binders on microarrays, profiling panel, artefact control for SMM control-protein annotation, biochemical, small-molecule microarray, Cy5-labelled CALM1, plus calcium (AID 1112).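 Note: score merges spot fluorescence with signal to noise from triplicate slides.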 Conditions: Cy5-CALM1 binding fluorescence, higher = more signal.
Assay [6] can be described thus: small-molecule microarray binders of probe aWnt5a, primary screen, biochemical, biotinylated probe, 635/667 nm fluorescence (AID 1113).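 Note: score merges 667 nm fluorescence intensity with signal-to-noise per printed feature.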 The note with it: higher = more signal.
Assay [7] is described as follows: small-molecule microarray binders of probe aShh, primary screen, biochemical, biotinylated probe, 635/667 nm fluorescence (AID 1114).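 Note: probe is biotin-labelled aShh protein from a stem cell growth factor screen; measures binding of labelled protein to compounds printed on the slide; score merges feature fluorescence at 667 nm with signal-to-noise.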 Conditions: higher = more signal.
Assay [8] can be described thus: small-molecule microarray binders of probe aNog, primary screen, biochemical, biotinylated probe, 635/667 nm fluorescence (AID 1115).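 Note: probe is biotinylated aNog protein used at 0.15 µg/mL for 1 h at 4 C; z-score combines 667 nm fluorescence of each spot with its signal to noise.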 The note with it: higher = more signal.
Assay [9] addresses Torsin-1A-interacting protein 1 (Homo sapiens) (UniProt Q5JTV8). As to the kind of experiment: LAP1 binders from COS7 cell lysate, primary screen, small-molecule microarray, 635/667 nm fluorescence (AID 1116). The note with it: COS7-hLAP1 lysate binding, 635 nm fluorescence, higher = more signal.
For assay [10], the target named is Alpha-bungarotoxin (Bungarus multicinctus) (UniProt P60615). As to the kind of experiment: alpha-bungarotoxin binders on microarray, profiling panel, artefact control for SMM control protein annotation, biochemical, small-molecule microarray, Alexa647 label, 635/667 nm fluorescence (AID 1117). Conditions: alpha-BTX-A647 binding fluorescence, higher = more signal.
Alpha-bungarotoxin (Bungarus multicinctus), sequence (P60615 whole entry, looked up): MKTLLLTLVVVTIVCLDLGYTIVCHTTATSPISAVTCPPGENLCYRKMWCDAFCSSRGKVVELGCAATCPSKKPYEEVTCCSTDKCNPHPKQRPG

Torsin-1A-interacting protein 1 (Homo sapiens), sequence (Q5JTV8 whole entry, looked up): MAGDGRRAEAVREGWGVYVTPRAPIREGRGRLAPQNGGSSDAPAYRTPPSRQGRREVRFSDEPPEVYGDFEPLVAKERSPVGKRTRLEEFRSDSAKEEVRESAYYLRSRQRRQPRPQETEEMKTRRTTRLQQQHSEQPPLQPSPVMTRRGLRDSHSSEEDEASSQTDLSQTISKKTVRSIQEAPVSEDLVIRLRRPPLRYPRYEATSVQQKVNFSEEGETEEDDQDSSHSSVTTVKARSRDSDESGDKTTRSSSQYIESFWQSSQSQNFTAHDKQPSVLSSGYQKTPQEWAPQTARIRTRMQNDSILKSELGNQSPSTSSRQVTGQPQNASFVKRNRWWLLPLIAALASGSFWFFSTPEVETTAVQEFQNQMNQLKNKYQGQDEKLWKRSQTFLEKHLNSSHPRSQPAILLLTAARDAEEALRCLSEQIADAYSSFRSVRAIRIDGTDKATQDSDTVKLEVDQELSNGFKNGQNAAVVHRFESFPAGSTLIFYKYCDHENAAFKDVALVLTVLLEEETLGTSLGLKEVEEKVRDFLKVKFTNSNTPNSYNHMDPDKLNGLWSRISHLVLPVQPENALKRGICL
Left-right determination factor 2 (Homo sapiens), sequence (O00292 whole entry, looked up): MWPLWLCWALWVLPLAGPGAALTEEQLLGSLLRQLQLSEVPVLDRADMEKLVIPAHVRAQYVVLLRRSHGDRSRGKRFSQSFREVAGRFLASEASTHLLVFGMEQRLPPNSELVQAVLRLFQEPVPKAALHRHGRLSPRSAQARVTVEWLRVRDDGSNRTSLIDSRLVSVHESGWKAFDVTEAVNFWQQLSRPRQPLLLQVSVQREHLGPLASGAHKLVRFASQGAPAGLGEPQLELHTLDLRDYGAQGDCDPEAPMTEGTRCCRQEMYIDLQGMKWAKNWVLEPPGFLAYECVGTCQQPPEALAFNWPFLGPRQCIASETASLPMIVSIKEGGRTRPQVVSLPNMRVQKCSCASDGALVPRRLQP

As for `CC(C)c1ccc(NN2C(C(O)C(C)C)C=CC3C(=O)N(c4ccccc4)C(=O)C32)cc1` (stereo not given), the composite z-score in [1] is 0.713; in [3], 0.136; in assay [4], 2.1; in assay [5], 0.721; in [6], 0.168; in assay [7] it was 0.998. Also, the composite z-score in [8] amounted to 1.8; in assay [9] it was 0.817; in assay [10] it was 1.49. This molecule showed a z-score in assay [2] of 2.43.

Consider `Cc1ccc(F)cc1S(=O)(=O)N[C@@H]1CCN(Cc2ccc3c(c2)OCO3)C1`, for which the composite z-score in [1] is -0.28; in assay [3] it was 0.198; in assay [4], -0.786; in assay [5], -0.997; in [6] it was -0.176; in assay [7] it was -0.0626. Further, the composite z-score in assay [8] is -0.12; in assay [9], 0.636; in [10], 0.445. Further, the z-score in assay [2] is -1.98.

As to `O=C1O[C@@H](c2ccccc2)[C@@H](c2ccccc2)N2[C@@H](c3ccc(OCCO)cc3)[C@]3(C(=O)Nc4ccc(C#CCCO)cc43)[C@@H](C(=O)Nc3nc4ccccc4s3)[C@H]12`, the composite z-score is 1.36 in assay [1]; 0.364 in assay [3]; 0.84 in [4]; 0.338 in assay [5]; 0.0219 in assay [6]; 0.0639 in assay [7]. The composite z-score in [8] was -0.353; in assay [9], 0.82; in [10], 0.626. The z-score in assay [2] is -1.36.

As for `C[C@H]1NC(=O)C([C@@H](C)OCc2ccccc2)NC(=O)[C@@]23C(=O)N[C@@H](Cc4ccccc4)C2[C@H](C)[C@@]2(C)O[C@H]2C3/C=C/C/C=C\CNC1=O` (stereo not given in full), the composite z-score in assay [1] is -0.037; in [3] it was 0.39; in [4] it was -0.553; in assay [5] it was -0.854; in assay [6] it was -0.213; in assay [7], -0.0553. For the same molecule, the composite z-score in [8] was -0.0602; in assay [9] it was -0.0194; in [10], 0.21. In addition, the z-score in assay [2] was -1.52.

Consider `C=CCC(OC(C)=O)[C@@H]1[C@@H](N(Cc2cccc3ccccc23)C(=O)c2cccc3ccccc23)c2cc(OCCCO)ccc2N1C(=O)Cc1ccc2ccccc2c1` (stereo not given in full), for which the composite z-score in assay [1] was 0.281; in assay [3], -0.277; in assay [4], -0.603; in assay [5] it was -0.177; in assay [6], -0.0685; in assay [7], -0.138. The composite z-score in assay [8] was 0.255; in [9], 0.0057; in assay [10], -0.424. The same molecule registered a z-score in assay [2] of 0.108.

Take `COCCOC(=O)N1C(=O)[C@@]2(c3cc(C#CCC(C(=O)OC)C(=O)OC)ccc31)[C@H](C(N)=O)[C@H]1C(=O)O[C@H](c3ccccc3)[C@H](c3ccccc3)N1[C@@H]2c1ccc(OCCO)cc1`: the composite z-score in [1] was 1.43; in assay [3], 0.705; in [4], 1.27; in [5], -0.27; in assay [6], -0.0161; in assay [7] it was 0.184. For the same molecule, the composite z-score is 0.177 in [8], 0.775 in assay [9] and 1.44 in assay [10]. The z-score in assay [2] was -1.88.

Take `CC(C)(C)N1CC=CC23O[C@@H]4/C=C\CCCOC(=O)C4[C@H]2C(=O)N(CCCCCCO)[C@@H]3C1=O` (stereo not given in full): the composite z-score in [1] is -0.802; in assay [3], -1.03; in [4], -0.558; in [5], 0.337; in assay [6], -0.0873; in [7], 0.0952. Besides, the composite z-score is 0.382 in [8], 1.24 in assay [9] and -1.34 in assay [10]. In assay [2], this molecule returned a z-score of -0.762.

Turning to `COCCOC(=O)N1C(=O)[C@@]2(c3cc(C#Cc4ccc(OC)cc4)ccc31)[C@H](C(=O)N1CCCCCCC1)[C@H]1C(=O)O[C@H](c3ccccc3)[C@H](c3ccccc3)N1[C@@H]2c1ccccc1OCCO`, the composite z-score in [1] was 1.35; in assay [3], 0.647; in assay [4], 2.42; in assay [5], 1.49; in assay [6], 1.16; in assay [7], 0.451. Moreover, the results for the composite z-score in [8], in assay [9] and in assay [10] were 1.53, 4.47 and 2.27, respectively. This molecule gave a z-score in assay [2] of -0.0111.

As for `COCCOC(=O)N1C(=O)[C@@]2(c3cc(C#CCCO)ccc31)[C@H](C(=O)N1CCc3cc(OC)c(OC)cc3C1)[C@H]1C(=O)O[C@H](c3ccccc3)[C@H](c3ccccc3)N1[C@@H]2c1ccccc1OCCO`, the composite z-score in assay [1] was 1.4; in assay [3], 0.473; in assay [4] it was 1.43; in [5], 0.013; in assay [6] it was 0.186; in assay [7], -0.0146. Also, the figures for the composite z-score in assay [8], in [9] and in assay [10] were 0.596, 0.325 and 0.477, respectively. The molecule also came in with a z-score in [2] of -1.75.

On to `CCOC(=O)C[C@H]1[C@H](OC(=O)c2ccc(-c3ccccc3)cc2)[C@@H](NC(=O)c2ccc3ccccc3c2)c2cc(OCCCO)ccc2N1C(=O)c1ccccc1`, for which the composite z-score is 0.965 in [1]; 0.564 in [3]; 0.128 in assay [4]; 0.116 in [5]; 0.163 in assay [6]; 0.0637 in [7]. The values for the composite z-score in assay [8], in [9] and in assay [10] were 0.0395, 0.341 and 0.509, respectively. Moreover, the z-score in [2] was -1.09.

For `COCCOC(=O)N1C(=O)[C@@]2(c3cc(C#CC4(O)CCCCCC4)ccc31)[C@H](C(=O)NC[C@H](O)c1ccccc1)[C@H]1C(=O)O[C@H](c3ccccc3)[C@H](c3ccccc3)N1[C@@H]2c1ccc(O)cc1`, the composite z-score in [1] was -0.132; in assay [3] it was 0.0174; in assay [4], 1.37; in assay [5], -0.112; in assay [6] it was 0.0718; in assay [7] it was -0.0055. Also, the composite z-score in [8] is -0.111; in assay [9], 1.14; in [10] it was 1.61. The molecule further came in with a z-score in assay [2] of -0.68.

For the molecule `CC(C)C(=C=CC[C@@H](O)c1cccc(OCCO)c1)CCO`, the composite z-score in assay [1] was 0.217; in assay [3], 0.0381; in [4], -0.203; in [5], -0.136; in assay [6], -0.154; in assay [7], -0.229. For the same molecule, the composite z-score in assay [8] is -0.273; in assay [9] it was 0.393; in assay [10], -0.529. Moreover, the z-score in assay [2] is 0.13.

Consider `C=CC[C@]1(C(=O)OC)N=C(c2ccc(OCCCO)cc2)O[C@H]1c1ccccc1N=[N+]=[N-]`, for which the composite z-score is 1.06 in assay [1]; 0.786 in assay [3]; 0.592 in [4]; -0.357 in assay [5]; 0.194 in assay [6]; 0.598 in assay [7]. The results for the composite z-score in assay [8], in [9] and in [10] were 1.7, 0.387 and 0.935, respectively. In assay [2], this molecule gave a z-score of 0.452.

As for `COC(=O)[C@H](Cc1ccc(O)cc1)N1CC2=CCCC=C[C@@H]2[C@H]1[C@H](O)Cc1ccccc1`, the composite z-score in [1] is -0.615; in assay [3], 0.45; in assay [4] it was -0.197; in [5] it was -0.757; in assay [6], -0.157; in [7] it was -0.138. Besides, the composite z-score in assay [8] was -0.292; in [9], 0.0548; in [10] it was 0.0212. The molecule also displayed a z-score in assay [2] of -0.798.

In the case of `CC(C)N1CC=CC23O[C@@H]4C=CCCOC(=O)C4[C@H]2C(=O)N(CCCCCO)[C@@H]3C1=O` (stereo not given in full), the composite z-score in assay [1] is -0.734; in [3] it was -1.18; in [4], 0.861; in assay [5], -1.34; in assay [6] it was -0.124; in assay [7], -0.0011. Further, the composite z-score is -0.123 in assay [8], 1.92 in [9] and 2.25 in assay [10]. For the same molecule, the z-score in assay [2] is -0.26.

`C=CCOC(=O)[C@@H]1[C@H]2C(=O)O[C@H](c3ccccc3)[C@H](c3ccccc3)N2[C@H](c2ccc(OCCOC(=O)[C@H]3C[C@H]4C(=O)NCC(=O)N4[C@H]3c3ccc(O)cc3)cc2)[C@@]12C(=O)Nc1ccc(I)cc12`: the composite z-score in assay [1] is 0.222; in assay [3] it was 0.606; in assay [4] it was 0.342; in [5], -0.103; in assay [6], -0.0758; in [7], -0.294. The composite z-score stood at 0.036 in assay [8], 1.27 in assay [9] and 1.74 in [10]. Further, the z-score in assay [2] was -2.09.

Values taken from PubChem BioAssay.
